Data from PubChem BioAssay (NCATS).
Several values for one entry are separate records, joined by “and”; a condition that tells them apart may be missing. Equal values may be shown once. Records with an inconclusive call do not appear. Entries that show only a call come without a potency. A number with no mark means an inactive call. Activity calls are given as the source filed them. Calls come from the whole dose curve; as a rule, active = well fitted curve in the direction sought with a large enough effect; inconclusive = small, poorly fitted or top-dose-only effect, or another doubt; inactive = no such curve, though single readings can be large; an effect the other way counts as inactive or inconclusive. Residues, ends and D or L forms follow the SMILES beside them. *: point of attachment. Cbz = O=C(OCc1ccccc1)*

Assays:
[1] = target: Cellular tumor antigen p53 (Homo sapiens) (UniProt P04637); test: Primary qHTS for small molecule compounds that upregulate eGFP-tagged delta133p53alpha (in N-terminal) cells. (AID 2060322); conditions: NCI-H358 eGFP-delta133p53alpha fluorescence, 24 h; activation: active compounds read high; note: nearly all actives have a fitted effect of over 75% in size;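 for activation: cells pre-induced with doxycycline then dosed without doxycycline; series mostly up to about 56 µM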
Sequence of Cellular tumor antigen p53 (Homo sapiens) (P04637 whole entry, looked up): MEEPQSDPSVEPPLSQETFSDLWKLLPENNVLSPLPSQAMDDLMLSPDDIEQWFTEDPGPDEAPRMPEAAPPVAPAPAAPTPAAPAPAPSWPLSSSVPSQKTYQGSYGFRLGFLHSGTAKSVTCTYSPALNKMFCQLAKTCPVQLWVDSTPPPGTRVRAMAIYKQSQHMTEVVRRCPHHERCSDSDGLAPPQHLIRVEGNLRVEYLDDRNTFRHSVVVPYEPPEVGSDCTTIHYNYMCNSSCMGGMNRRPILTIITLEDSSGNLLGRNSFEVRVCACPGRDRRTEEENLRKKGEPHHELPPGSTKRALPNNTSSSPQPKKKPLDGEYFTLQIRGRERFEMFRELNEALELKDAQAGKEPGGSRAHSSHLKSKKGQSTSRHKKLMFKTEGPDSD
Procedure, shortened: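 NCI-H358 cells pre-induced 24 h with 10 ng/ml doxycycline for eGFP-delta133p53alpha, plated dox-free and exposed 24 h at 37C to titrated compounds. Fixed, Hoechst-stained; gated GFP peak intensity by laser scanning cytometry, normalized to DMSO (0%) and 57.5 uM 5-azacytidine (100%).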

[2] = BET inhibitor-based combinations targeting novel dependencies in MECOM-rearranged (r) AML: SET-2 cell line (AID 2202231); conditions: SET-2 AML cells viability, CellTiter-Glo luminescence, 48 h; viability: active compounds read low, concentration not given here; note: nearly all actives have a fitted effect of over 35% in size
Procedure, shortened: (§1)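 Readout: CellTiter-Glo luminescence. Exposure: 48 h, 11 concentrations, 500 cells/well. Metric: AUC and within-line Z-AUC after DMSO/empty-well normalization.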

[3] = BET inhibitor-based combinations targeting novel dependencies in MECOM-rearranged (r) AML: OCI-AML3 cell line (AID 2202232); conditions: Potency: OCI-AML3 viability; note: nearly all actives have a fitted effect of over 35% in size
Procedure, shortened: as §1

[4] = BET inhibitor-based combinations targeting novel dependencies in MECOM-rearranged (r) AML: MV-4-11 cell line (AID 2202233); note: nearly all actives have a fitted effect of over 45% in size
Procedure, shortened: (§2)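 Seeding density was 500 cells/well, and drug exposure lasted 48 hr under standard culture conditions. Read-out used CellTiter-Glo reagent with a 15 min room-temperature incubation before luminescence measurement; AUC and Z-AUC summarize the normalized responses.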

[5] = BET inhibitor-based combinations targeting novel dependencies in MECOM-rearranged (r) AML: HNT-34 cell line (AID 2202234); note: nearly all actives have a fitted effect of over 35% in size
Procedure, shortened: as §2

[6] = BET inhibitor-based combinations targeting novel dependencies in MECOM-rearranged (r) AML: UCSD-AML1 cell line (AID 2202235); note: nearly all actives have a fitted effect of over 40% in size
Procedure, shortened: as §2

[7] = BET inhibitor-based combinations targeting novel dependencies in MECOM-rearranged (r) AML: AML-191 cell line (AID 2202236; note: nearly all actives have a fitted effect of over 35% in size)
Procedure, shortened: as §1

[8] = BET inhibitor-based combinations targeting novel dependencies in MECOM-rearranged (r) AML: AML-194 cell line (AID 2202237; note: nearly all actives have a fitted effect of over 40% in size)
Procedure, shortened: as §1
Potency is the fitted concentration of half-maximal effect.

Row | SMILES | activation [1] | Potency [2] | Potency [3] | Potency [4] | Potency [5] | Potency [6] | Potency [7] | Potency [8] | viability [2] [%] | Potency [1]
1 | O=C(/C=C\n1cnc(-c2cc(C(F)(F)F)cc(C(F)(F)F)c2)n1)NNc1cnccn1 | 24.8% | 742 nM (active) | 1180 nM (active) | 525 nM (active) | 934 nM (active) | 372 nM (active) | 468 nM (active) | 372 nM (active) |  | 
2 | CCN1CCN(CC(=O)Nc2ccc(-c3cccc4c(=O)cc(N5CCOCC5)oc34)c3sc4ccccc4c23)CC1 | -18.4% | 8110 nM (active) | 2570 nM (active) | 1440 nM (active) | 5740 nM (active) | 2570 nM (active) | 5740 nM (active) | 3230 nM (active) |  | 
3 | COc1c2occc2cc2ccc(=O)oc12 | -0.837% and 22.7% |  | 10500 nM (active) | inactive | inactive | inactive | inactive | inactive | 98.3 | 
4 | NC(=O)c1ncn([C@@H]2O[C@H](CO)[C@@H](O)[C@H]2O)c1N | -7.53% |  | inactive | inactive | inactive | inactive | inactive | inactive | 114 | 
5 | CN1C(C(=O)Nc2ccccn2)=C(O)c2sc(Cl)cc2S1(=O)=O | -22.9% |  | inactive | inactive | inactive | inactive | inactive | inactive | 103 | 
6 | O=C(NC(Cc1cc(=O)[nH]c2ccccc12)C(=O)O)c1ccc(Cl)cc1 (centres undefined) | -0.837% and -7.77% |  | inactive | inactive | inactive | inactive | inactive | inactive | 120 | 
7 | CCC[C@H](N[C@@H](C)C(=O)N1[C@@H]2CCCC[C@H]2C[C@H]1C(=O)O)C(=O)OCC | -22.1% |  | inactive | inactive | inactive | inactive | inactive | inactive | 110 | 
8 | CCCCC(CC)COC(=O)C(C#N)=C(c1ccccc1)c1ccccc1 (centres undefined) | -10.7% and -6.01% |  | inactive | inactive | inactive | inactive | inactive | inactive | 108 | 
9 | CN[C@H]1CCc2cc(OC)c(OC)c(OC)c2-c2ccc(OC)c(=O)cc21 | 7.86% | 186 nM (active) | 93.4 nM (active) | 105 nM (active) | 83.3 nM (active) | 105 nM (active) | 105 nM (active) | 105 nM (active) |  | 
10 | CC(=O)O[C@H]1C[C@@H]2CC[C@H]3[C@H]4C[C@H]([N+]5(C)CCCCC5)[C@@H](OC(C)=O)[C@@]4(C)CC[C@@H]3[C@@]2(C)C[C@H]1[N+]1(C)CCCCC1 | 5.41% |  | inactive | inactive | inactive | inactive | inactive | inactive | 114 | 
11 | Nc1ncnc2c1nc(Cl)n2[C@@H]1O[C@H](CO)[C@@H](O)[C@@H]1O | -2.08% | 11800 nM (active) | 13200 nM (active) | 5250 nM (active) | 2950 nM (active) | 5900 nM (active) | 3720 nM (active) | 2630 nM (active) |  | 
12 | CCOC(=O)C1=C[C@@H](OC(CC)CC)[C@H](NC(C)=O)[C@@H](N)C1 | -8.89% |  | inactive | inactive | inactive | inactive | inactive | inactive | 112 | 
13 | CC(C)=CC[C@@H](O)C1=CC(=O)c2c(O)ccc(O)c2C1=O | 3.62% | 10500 nM (active) | 14800 nM (active) | 8330 nM (active) | 9340 nM (active) | 10500 nM (active) | 10500 nM (active) | 10500 nM (active) |  | 
14 | CC(C)(CO)[C@@H](O)C(=O)NCCC(=O)O | -14.4% |  | inactive | inactive | inactive | inactive | inactive | inactive | 117 | 
15 | O=c1oc2c(O)c(O)cc3c(=O)oc4c(O)c(O)cc1c4c23 | -6.69% and -19.7% |  | inactive | inactive | inactive | inactive | inactive | inactive | 113 | 
16 | O=C(O)C(=O)Nc1cccc(-c2nn[nH]n2)c1 | -3.95% |  | inactive | inactive | inactive | inactive | inactive | inactive | 121 | 
17 | CC(N)C12CC3CC(CC(C3)C1)C2 (centres undefined) | -14.2% and 12.7% |  | inactive | inactive | inactive | inactive | inactive | inactive | 106 | 
18 | CC1Cc2ccccc2N1NC(=O)c1ccc(Cl)c(S(N)(=O)=O)c1 (centres undefined) | -9.21% and -1.28% |  | inactive | inactive | inactive | inactive | inactive | inactive | 112 | 
19 | C[C@]12CC[C@@H]3c4ccc(O)cc4CC[C@H]3[C@H]1[C@@H](O)[C@@H](O)[C@H]2O | 9.46% |  | inactive | inactive | inactive | inactive | inactive | inactive | 104 | 

Row | SMILES | activation [1] | Potency [2] | Potency [3] | Potency [4] | Potency [5] | Potency [6] | Potency [7] | Potency [8] | viability [2] [%] | Potency [1]
20 | CS(=O)(=O)Oc1ccc2c(NC(N)=O)c(C(=O)c3ccc(Cl)cc3Cl)oc2c1 | -14% |  | inactive | inactive | inactive | inactive | inactive | inactive | 97.1 | 
21 | COC[C@H](NC(=O)c1cnc(C)s1)C(=O)N[C@@H](COC)C(=O)N[C@@H](Cc1ccccc1)C(=O)[C@@]1(C)CO1 |  | 166 nM (active) | 93.4 nM (active) | 83.3 nM (active) | 93.4 nM (active) | 132 nM (active) | 186 nM (active) | 332 nM (active) |  | 17200 nM (active)
22 | COC1CCC(C(=O)c2ccc3nc4c(cc3c2)CCCO4)CC1 (centres undefined) | -1.02% |  | inactive | inactive | inactive | inactive | inactive | inactive | 105 | 
23 | CC(=O)[C@H]1CC[C@H]2[C@@H]3CC=C4C[C@@H](O)CC[C@]4(C)[C@H]3CC[C@]12C | -3.95% and -16.2% |  | inactive | inactive | inactive | inactive | inactive | inactive | 112 | 
24 | CC(C)C[C@@H](C=O)NC(=O)[C@H](CC(C)C)NC(=O)[C@H](CC(C)C)NC(=O)OCc1ccccc1 (Cbz-Leu-Leu-Leu-aldehyde) |  | 1480 nM (active) | 1860 nM (active) | 2350 nM (active) | 2350 nM (active) | 2950 nM (active) | 2350 nM (active) | 2630 nM (active) |  | 2730 nM (active)
25 | CC(=O)SCC(Cc1ccccc1)C(=O)NCC(=O)OCc1ccccc1 (centres undefined) | 16.6% |  | inactive | inactive | inactive | inactive | inactive | inactive | 105 | 
26 | c1cc(CN2CCCNCCNCCCNCC2)ccc1CN1CCCNCCNCCCNCC1 | 39.7% |  | inactive | inactive | inactive | inactive | inactive | inactive | 87.5 | 
27 | NC(=O)c1cnc(N[C@@H]2CCCC[C@@H]2N)nc1Nc1cccc(-n2nccn2)c1 |  | 23500 nM (active) | 16600 nM (active) | 3320 nM (active) | 14800 nM (active) | 8330 nM (active) | 16600 nM (active) | 18600 nM (active) |  | 34300 nM (active)
28 | OCCN1C[C@H](O)[C@@H](O)[C@H](O)[C@H]1CO | -10.9% |  | inactive | inactive | inactive | inactive | inactive | inactive | 115 | 
29 | Cc1ncc([N+](=O)[O-])n1CC(C)O (centres undefined) | 12.6% and -16.1% |  | inactive | inactive | inactive | inactive | inactive | inactive | 124 | 
30 | CC#CCn1c(N2CCC[C@@H](N)C2)nc2c1c(=O)n(Cc1nc(C)c3ccccc3n1)c(=O)n2C | 6.37% |  | inactive | inactive | inactive | inactive | inactive | inactive | 113 | 
31 | CC(Oc1ccc(O)cc1)(P(=O)(O)O)P(=O)(O)O | -17.7% |  | inactive | inactive | inactive | inactive | inactive | inactive | 109 | 
32 | Cc1ccccc1N1C(=O)c2cc(S(N)(=O)=O)c(Cl)cc2NC1C (centres undefined) | -15.9% and -14.5% |  | inactive | inactive | inactive | inactive | inactive | inactive | 115 | 
33 | CCc1c2c(nc3ccc(OC(=O)N4CCC(N5CCCCC5)CC4)cc13)-c1cc3c(c(=O)n1C2)COC(=O)[C@]3(O)CC | 14.2% | 372 nM (active) | 186 nM (active) | 166 nM (active) | 105 nM (active) | 209 nM (active) | 235 nM (active) | 332 nM (active) |  | 
34 | CC(C)C[C@H](NC(=O)CNC(=O)c1cc(Cl)ccc1Cl)B1OC(=O)CC(CC(=O)O)(C(=O)O)O1 (some centres undefined) |  | 118 nM (active) | 132 nM (active) | 132 nM (active) | 132 nM (active) | 166 nM (active) | 166 nM (active) | 186 nM (active) |  | 9680 nM (active)
35 | Oc1c(Cl)cc(Cl)c2cccnc12 | 16.4% and -7.96% | 8330 nM (active) | 16600 nM (active) | 11800 nM (active) | 4170 nM (active) | 5250 nM (active) | 8330 nM (active) | 8330 nM (active) |  | 
36 | CN(N=O)C(=O)N[C@@H]1[C@@H](O)[C@H](O)[C@@H](CO)O[C@@H]1O | -14.1% |  | inactive | inactive | inactive | inactive |  | inactive | 101 | 
37 | COc1ccc(S(=O)(=O)Nc2cc(-c3c(O)ccc4ccccc34)c(O)c3ccccc23)cc1 | 23.1% | 11800 nM (active) | 2630 nM (active) | 833 nM (active) | 1660 nM (active) | 3720 nM (active) |  | 1660 nM (active) |  | 
